Assay [1] has as its system Wnt5a (protein binding on small-molecule microarray). Put plainly: small molecules binding Wnt5a protein – biophysical, small-molecule microarray, 635/667 nm fluorescence, primary screen (AID 1142).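 Further: fluorescence read at 667 nm with signal to noise per printed feature.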 The settings on record: 635 nm fluorescence, higher = more signal.
Assay [2] in a line: ATP-based viability of Huh7 replicon cells – cell-based, CellTiter-Glo luminescence, basal, 48 h, cytotoxicity control for HCV replication inhibitor project, primary screen (AID 1143).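 Further: Huh7 hepatoma cells carrying a hepatitis C replication reporter with no stimulus; test concentration not given here.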 The settings on record: higher = more signal, called active from +8 up or from −8 down. Background: A replicon is a self-replicating genome or part of one, used to study replication in cells.
A short description of assay [3]: Pseudomonas biofilm growth suppression – PAO1 strain, BacTiter-Glo luminescence, LB-PBS, primary screen (AID 1144). The following applies: P. aeruginosa PAO1 biofilm, 12 h, higher = more signal.
Assay [4] can be described thus: basal CRE-LacZ reporter activity in PC12 – cell-based, unstimulated, primary screen (AID 1145). The settings on record: no forskolin, luminescence, 4.5 h, higher = more signal, called active from +8 up or from −8 down.
Assay [5] is described as follows: forskolin-driven CRE-LacZ activity in PC12 – cell-based, CRE-LacZ reporter, forskolin-stimulated, primary screen (AID 1146).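 Further: PC12 cells with 6xCRE LacZ reporter stimulated by forskolin 10 µM; beta-galactosidase reporter signal reflecting CREB driven transcription.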 The following applies: luminescence, 4.5 h, higher = more signal, called active from +8 up or from −8 down.
Assay [6] has as its target Streptavidin (Streptomyces avidinii) (UniProt P22629). Put plainly: compounds binding control protein streptavidin – biophysical, small-molecule microarray, 635/667 nm fluorescence, artefact control for SMM compound annotation, primary screen (AID 1147).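 Further: signal reflects streptavidin binding to arrayed compounds as a control protein.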 The following applies: higher = more signal.
The nature of assay [7]: probe aInhba binding on compound microarray – biochemical, small-molecule microarray, 635/667 nm fluorescence, primary screen (AID 1148).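 Further: score merges 667nm spot fluorescence with signal-to-noise for antibody binding to printed compounds.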 The following applies: higher = more signal.
Assay [8] has as its target Torsin-1A (Homo sapiens) (UniProt O14656). Put plainly: TOR1A wild-type binding on microarray – cell lysate, small-molecule microarray, lysate, 635/667 nm, primary screen (AID 1149). The settings on record: COS7 hTOR1A-WT lysate, 635 nm fluorescence, higher = more signal.
Assay [9] shares this target. Put plainly: torsin A mutant lysate binding on microarrays – cell lysate, small-molecule microarray, COS7 lysate, 635/667 nm fluorescence, primary screen (AID 1150).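 Further: score pools 667 nm emission and signal to noise measuring lysate protein binding.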 The following applies: COS7 hTOR1A mutant lysate, 635 nm fluorescence, higher = more signal.
Assay [10] deals with Sonic hedgehog protein (Shh). Put plainly: Sonic hedgehog microarray binding compounds – biochemical, small-molecule microarray, 635/667 nm fluorescence, primary screen (AID 1151).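 Further: Shh protein binding to compounds spotted on small-molecule microarray slides; score combines spot fluorescence intensity with signal-to-noise across triplicate slides.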 The settings on record: 635 nm fluorescence, higher = more signal.
The nature of assay [11]: optical density shifts of acrAB sulA E. coli – strain DRC41, OD650, 48 h, E. coli filamentation inducer project, primary screen (AID 1152).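 Further: E. coli MC1000 strain DRC41 lacking acrAB efflux pump and sulA.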 The following applies: higher = more signal, called active from +8 up or from −8 down.
Assay [12] is described as follows: probe aLefty1 binding on compound microarray – biochemical, small-molecule microarray, 635/667 nm fluorescence, primary screen (AID 1153).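 Further: score merges spot fluorescence with signal-to-noise ratio from the scanned slide images.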 The following applies: higher = more signal.
Assay [13] is described as follows: plasmodial surface anion channel blockers, osmotic lysis – cell-based, P. falciparum Indochina, OD700, 1 h, primary screen (AID 1154). The following applies: P. falciparum Indochina infected RBC osmotic lysis, higher = more signal, called active from +8 up or from −8 down.
Assay [14] can be described thus: plasmodial surface anion channel blockers, osmotic lysis – cell-based, P. falciparum Indochina, OD700, 2 h, primary screen (AID 1155).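 Further: lysis reports solute entry through the parasite surface anion channel PSAC.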 The following applies: P. falciparum Indochina infected erythrocytes, higher = more signal, called active from +8 up or from −8 down.
Assay [15] can be described thus: changes in parasitized red cell lysis, either direction – P. falciparum Indochina, OD700, 3 h, PSAC antagonist project, primary screen (AID 1156). The settings on record: P. falciparum-infected erythrocytes, osmotic lysis, higher = more signal, called active from +8 up or from −8 down.
Assay [16] in a line: plasmodial surface anion channel blockers, osmotic lysis – cell-based, P. falciparum Indochina, OD700, 18 h, primary screen (AID 1157). The settings on record: P. falciparum Indochina infected erythrocytes, osmotic lysis OD700, 18 h; higher = more signal, called active from +8 up or from −8 down.
Assay [17] can be described thus: S6 kinase pathway phospho-S6 level changes – cell-based, A549, cytoblot, luminescence, serum-stimulated, primary screen (AID 1158).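 Further: serum-stimulated A549 lung adenocarcinoma cells; signal is phosphorylated S6 detected by cytoblot immunostaining with HRP secondary.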 The following applies: 5 h, higher = more signal.
The target in assay [18] is NADPH oxidase 2 (Homo sapiens) (UniProt P04839). Put plainly: compounds shifting NOX2 Amplex Red fluorescence – cell-based, HEK293-NOX2, PMA-stimulated, NOX inhibitor project, primary screen (AID 1159). Further: test concentration not given here. The following applies: 45 min, higher = more signal, called active from +8 up or from −8 down.
In assay [19] the target is NADPH oxidase 4 (Homo sapiens) (UniProt Q9NPH5). Put plainly: compounds shifting NOX4 Amplex Red fluorescence – cell-based, HEK293-NOX4, tetracycline-induced, NOX inhibitor project, primary screen (AID 1160). The settings on record: HEK293-NOX4, Amplex Red H2O2 fluorescence, 45 min; higher = more signal, called active from +8 up or from −8 down.
Assay [20] addresses NADPH oxidase 5 (Homo sapiens) (UniProt Q96PH1). Put plainly: compounds shifting NOX5 Amplex Red fluorescence – cell-based, HEK293-NOX5, NOX inhibitor project, primary screen (AID 1161). The settings on record: HEK293-NOX5, ionomycin, 45 min, higher = more signal.

Calls of active or inactive are those of the source. Unless noted, how the calls were made is not given here.

Streptavidin (Streptomyces avidinii), sequence (P22629 whole entry, looked up): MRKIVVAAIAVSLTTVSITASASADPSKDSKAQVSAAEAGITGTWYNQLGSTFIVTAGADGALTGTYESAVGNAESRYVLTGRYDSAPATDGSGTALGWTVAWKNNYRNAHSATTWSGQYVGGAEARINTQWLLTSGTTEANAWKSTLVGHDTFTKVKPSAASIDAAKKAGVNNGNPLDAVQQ
NADPH oxidase 2 (Homo sapiens), sequence (P04839 whole entry, looked up): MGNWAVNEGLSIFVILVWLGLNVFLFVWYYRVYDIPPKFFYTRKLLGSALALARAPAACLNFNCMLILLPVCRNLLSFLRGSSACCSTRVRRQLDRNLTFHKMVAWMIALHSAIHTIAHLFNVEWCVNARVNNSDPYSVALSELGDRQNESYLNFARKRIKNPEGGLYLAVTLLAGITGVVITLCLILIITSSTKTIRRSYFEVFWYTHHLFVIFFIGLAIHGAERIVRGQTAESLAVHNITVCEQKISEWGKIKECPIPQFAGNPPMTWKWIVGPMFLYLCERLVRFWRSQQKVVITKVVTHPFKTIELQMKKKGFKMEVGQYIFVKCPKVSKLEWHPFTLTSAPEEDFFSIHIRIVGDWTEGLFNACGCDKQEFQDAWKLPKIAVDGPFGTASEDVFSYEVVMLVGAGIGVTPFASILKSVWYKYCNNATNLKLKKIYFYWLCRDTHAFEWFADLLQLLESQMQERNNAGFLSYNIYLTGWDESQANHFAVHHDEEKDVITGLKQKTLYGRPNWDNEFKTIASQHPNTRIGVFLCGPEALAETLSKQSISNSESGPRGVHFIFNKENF
NADPH oxidase 5 (Homo sapiens), sequence (Q96PH1 whole entry, looked up): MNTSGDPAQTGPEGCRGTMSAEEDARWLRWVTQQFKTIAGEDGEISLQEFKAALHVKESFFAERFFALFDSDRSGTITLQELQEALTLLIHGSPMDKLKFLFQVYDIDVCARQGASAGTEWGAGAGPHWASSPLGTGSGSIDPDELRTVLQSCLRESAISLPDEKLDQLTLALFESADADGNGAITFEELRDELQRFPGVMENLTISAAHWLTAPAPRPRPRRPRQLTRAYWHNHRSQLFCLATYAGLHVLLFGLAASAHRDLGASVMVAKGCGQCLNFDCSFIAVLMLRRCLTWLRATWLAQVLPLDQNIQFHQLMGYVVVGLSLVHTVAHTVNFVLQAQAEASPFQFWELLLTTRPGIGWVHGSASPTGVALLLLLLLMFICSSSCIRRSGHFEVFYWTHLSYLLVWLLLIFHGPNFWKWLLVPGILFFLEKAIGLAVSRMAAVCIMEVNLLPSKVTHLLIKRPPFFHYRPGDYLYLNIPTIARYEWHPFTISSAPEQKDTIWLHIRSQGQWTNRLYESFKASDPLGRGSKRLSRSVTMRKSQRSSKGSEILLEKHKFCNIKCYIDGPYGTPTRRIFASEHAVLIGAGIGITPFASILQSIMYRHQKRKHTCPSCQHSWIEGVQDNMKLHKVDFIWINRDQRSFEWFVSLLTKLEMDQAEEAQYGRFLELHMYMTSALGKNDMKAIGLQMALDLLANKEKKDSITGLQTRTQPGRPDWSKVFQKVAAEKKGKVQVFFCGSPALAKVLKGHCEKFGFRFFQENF
NADPH oxidase 4 (Homo sapiens), sequence (Q9NPH5 whole entry, looked up): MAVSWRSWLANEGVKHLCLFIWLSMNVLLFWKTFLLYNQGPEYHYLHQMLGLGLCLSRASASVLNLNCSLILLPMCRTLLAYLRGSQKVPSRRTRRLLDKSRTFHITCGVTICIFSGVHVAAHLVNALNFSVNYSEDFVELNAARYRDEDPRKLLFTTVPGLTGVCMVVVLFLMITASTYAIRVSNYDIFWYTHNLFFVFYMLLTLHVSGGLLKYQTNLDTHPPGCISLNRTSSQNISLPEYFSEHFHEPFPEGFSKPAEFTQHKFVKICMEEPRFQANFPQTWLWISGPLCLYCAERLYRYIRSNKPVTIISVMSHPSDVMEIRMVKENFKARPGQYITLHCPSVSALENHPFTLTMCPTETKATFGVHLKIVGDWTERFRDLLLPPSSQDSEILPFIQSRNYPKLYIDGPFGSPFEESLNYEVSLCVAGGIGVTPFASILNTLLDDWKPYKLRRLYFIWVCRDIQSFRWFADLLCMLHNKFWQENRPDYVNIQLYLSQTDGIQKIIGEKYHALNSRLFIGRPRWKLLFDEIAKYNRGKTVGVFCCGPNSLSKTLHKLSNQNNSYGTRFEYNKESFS
Torsin-1A (Homo sapiens), sequence (O14656 whole entry, looked up): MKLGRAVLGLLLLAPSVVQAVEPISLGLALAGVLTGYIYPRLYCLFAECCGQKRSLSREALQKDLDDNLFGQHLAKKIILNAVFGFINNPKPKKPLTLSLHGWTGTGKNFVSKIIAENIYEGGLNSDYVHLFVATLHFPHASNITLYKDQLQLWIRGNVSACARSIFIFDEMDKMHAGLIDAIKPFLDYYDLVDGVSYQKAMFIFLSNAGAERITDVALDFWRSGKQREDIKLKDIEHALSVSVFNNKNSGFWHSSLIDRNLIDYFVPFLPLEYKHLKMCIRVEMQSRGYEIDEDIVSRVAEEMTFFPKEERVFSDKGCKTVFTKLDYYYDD

Turning to `CSCC[C@@H]1NC(=O)CC=C[C@@H](C)COC(=O)[C@H](C)COC1=O`, the composite z-score was 0.624 in assay [1]; -0.918 in assay [6]; -0.17 in assay [7]; 3.64 in assay [8]; 3.77 in assay [9]; 2.45 in [10]. This molecule showed a composite z-score in [12] of -0.321. For the same molecule, the z-score in [2] was -1.67 (inactive); in assay [3] it was -1.66 (inactive); in [4], 0.163 (inactive); in assay [5], -0.925 (inactive); in [11], 0.832 (inactive); in assay [13], -0.274 (inactive). Further, the z-score in assay [14] was -1.3 (inactive); in assay [15], -0.92 (inactive); in assay [16], -1.58 (inactive); in [17] it was 2.08; in assay [18], -1.01 (inactive); in [19], 0.384 (inactive). The z-score in [20] amounted to 0.515.
On to `COC(=O)[C@H](C)NC(=O)CCC1CC(OC(=O)NCc2cccc3ccccc23)CC2(CCCC(COC(=O)NCc3cccc(C(F)(F)F)c3)O2)O1` (stereo not given in full), for which the composite z-score amounted to 0.166 in assay [1]; 0.925 in assay [6]; 0.444 in assay [7]; 0.241 in assay [8]; 0.225 in [9]; 1.04 in assay [10]. The molecule also came in with a composite z-score in assay [12] of 0.0794. In addition, the z-score in assay [2] is -1.33 (inactive); in [3], -1.07 (inactive); in assay [4], -0.0755 (inactive); in assay [5], -0.213 (inactive); in assay [11], -0.356 (inactive); in assay [13], 1.35 (inactive). Further, the z-score in [14] was -0.871 (inactive); in [15], 0.339 (inactive); in assay [16], -1.23 (inactive); in assay [17], 1.1; in assay [18], 0.352 (inactive); in [19], -0.179 (inactive). Also, the z-score in assay [20] came to 0.0278.
Regarding `CO[C@@H]1COC(=O)[C@H](CCSC)NC(=O)CC=C[C@@H](C)COC(=O)[C@@H]2CCCN2C(=O)CC=C[C@H]1C`, the composite z-score is 0.186 in [1]; -0.234 in assay [6]; -0.024 in assay [7]; 1.24 in assay [8]; 0.785 in assay [9]; 0.876 in [10]. In assay [12], this molecule registered a composite z-score of 0.224. Besides, the z-score in [2] was -0.501 (inactive); in assay [3], 0.277 (inactive); in assay [4] it was 0.0652 (inactive); in [5], -1.38 (inactive); in assay [11], -0.785 (inactive); in assay [13], 0.911 (inactive). Further, the z-score in assay [14] was 0.727 (inactive); in assay [15], 0.537 (inactive); in assay [16] it was 0.354 (inactive); in [17], -0.235; in [18], -2.15 (inactive); in [19], -0.045 (inactive). Further, the z-score in assay [20] came out at 0.887.
`CC(CCN1CCCc2nc(C)c(C)cc21)=NOC[C@@H](O)COCc1ccco1`: the composite z-score came to 0.516 in [1]; 0.0849 in assay [6]; 1.26 in assay [7]; 4.39 in assay [8]; 4.29 in [9]; 2.5 in assay [10]. Moreover, the composite z-score in [12] came out at 1.95. For the same molecule, the z-score is -0.244 (inactive) in [2]; -0.837 (inactive) in [3]; -0.0638 (inactive) in assay [4]; -0.175 (inactive) in assay [5]; 0.768 (inactive) in assay [11]; 3.52 (inactive) in assay [13]. For the same molecule, the z-score was 0.281 (inactive) in assay [14]; 0.453 (inactive) in assay [15]; 0.22 (inactive) in assay [16]; -0.815 in assay [17]; -0.869 (inactive) in [18]; -0.583 (inactive) in assay [19]. Also, the z-score in assay [20] is -0.144.
In the case of `CCOC(=O)CCN1C(=O)[C@H]2[C@H]3[C@H](O)[C@H](O)CC(=NO[C@@H]4O[C@H](CO)[C@@H](O)[C@H](O)[C@H]4O)[C@@H]3CC[C@H]2C1=O`, the composite z-score was 0.231 in [1]; 0.036 in assay [6]; 0.0173 in [7]; 1.87 in [8]; 1.12 in assay [9]; 1.62 in assay [10]. In [12], this molecule yielded a composite z-score of 0.121. For the same molecule, the z-score was -0.784 (inactive) in [2]; 1.24 (inactive) in assay [3]; -0.748 (inactive) in assay [4]; 1.17 (inactive) in [5]; 0.998 (inactive) in assay [11]; 3.62 (inactive) in assay [13]. Further, the z-score in assay [14] was 0.155 (inactive); in assay [15] it was 1.31 (inactive); in assay [16], 0.82 (inactive); in [17], -0.235; in assay [18], -2.95 (inactive); in assay [19], 0.332 (inactive). Further, the z-score in assay [20] was -2.16.

Source of the values: PubChem BioAssay.
